Assay results taken from PubChem BioAssay (Tox21).
Inconclusive results are not listed. Calls of active or inactive are those of the source. Unless noted, calls follow the shape of the dose curve; as a rule, active = well fitted curve in the direction sought with a large enough effect in the repeat runs; inconclusive = weak or mixed curves; inactive = no such curve, though single readings can be large; an effect the other way counts as inactive or inconclusive.

Legend:
[1] = qHTS assay to identify small molecule antagonists of the estrogen receptor alpha (ER-alpha) signaling pathway using the BG1 cell line in the presence of 0.1 nM 17-beta-estradiol - cell viability counter screen (AID 1259241); also: nearly all actives have a fitted effect of over 40% in size
Method in brief: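 VM7Luc4E2 cells (endogenous ER-alpha, 4×ERE-luciferase), hormone-starved 5 days in charcoal-stripped FBS, were treated with compounds plus 0.1 nM 17beta-estradiol for 22 hr at 37C; viability read in same wells as CellTiter-Fluor live-cell protease fluorescence.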

[2] = qHTS assay to identify small molecule antagonists of the androgen receptor (AR) signaling pathway using the MDA cell line in the presence of 0.5 nM R1881 - cell viability counter screen (AID 1259242); also: nearly all actives have a fitted effect of over 45% in size
Method in brief: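 Cells seeded at 3,000/well and allowed 5 hr at 37C, 0% CO2 before compound transfer and R1881 (0.5 nM final) addition; 16 hr later, live-cell protease fluorescence indicated cytotoxicity.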

[3] = target: Estrogen receptor (Homo sapiens) (UniProt P03372); assay: qHTS assay to identify small molecule antagonists of the estrogen receptor alpha (ER-alpha) signaling pathway using the BG1 cell line in the presence of 0.1 nM 17-beta-estradiol (AID 1259244); also: nearly all actives have a fitted effect of over 50% in size
Chain of Estrogen receptor (Homo sapiens) (P03372 whole entry, looked up): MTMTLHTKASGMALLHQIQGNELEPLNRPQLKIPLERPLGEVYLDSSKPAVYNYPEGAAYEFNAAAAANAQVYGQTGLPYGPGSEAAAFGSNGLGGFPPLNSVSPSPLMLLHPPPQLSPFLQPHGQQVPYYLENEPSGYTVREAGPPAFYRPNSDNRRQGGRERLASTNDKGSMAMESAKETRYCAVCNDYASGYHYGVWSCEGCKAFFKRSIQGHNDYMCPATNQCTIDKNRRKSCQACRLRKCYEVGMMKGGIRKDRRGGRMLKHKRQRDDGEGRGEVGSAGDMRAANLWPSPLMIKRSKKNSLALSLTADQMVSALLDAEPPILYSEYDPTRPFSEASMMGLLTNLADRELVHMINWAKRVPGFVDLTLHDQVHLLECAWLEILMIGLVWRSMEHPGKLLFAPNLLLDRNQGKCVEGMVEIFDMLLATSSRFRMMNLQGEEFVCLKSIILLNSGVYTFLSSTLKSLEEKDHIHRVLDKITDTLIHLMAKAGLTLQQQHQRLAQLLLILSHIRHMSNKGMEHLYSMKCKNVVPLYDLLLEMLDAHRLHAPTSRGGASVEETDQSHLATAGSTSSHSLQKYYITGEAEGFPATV
Method in brief: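 Luciferase signal from VM7Luc4E2 ERE-reporter cells, co-dosed with test compound and 0.1 nM final 17beta-estradiol for 22 h, read with ONE-Glo.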

[4] = qHTS assay to identify small molecule HDAC inhibitors (AID 1259364);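 also: wild-type HCT-116 cells with endogenous class I/II HDAC activity; top concentration of the series differs between compounds; nearly all actives have a fitted effect of over 45% in size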
Method in brief: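 HCT-116 wt cells, 1,500/well, overnight attach. Compounds (DMSO) 2 h, 37 °C. HDAC-Glo I/II, 30 min RT. Luminescence.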

[5] = qHTS assay to identify small molecule HDAC inhibitors - cell viability counter screen (AID 1259365); also: series mostly up to about 92 µM; nearly all actives have a fitted effect of over 50% in size
Method in brief: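 Wild-type HCT-116 cells were seeded at 1,500 per well, incubated overnight at 37 C, then exposed to compounds in DMSO for 2hr. Viability was read by CellTiter-Glo luminescence after 30min at room temperature.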

[6] = qHTS assay to identify small molecule agonists of the sonic hedgehog signaling (Shh) pathway - cell viability counter screen (AID 1259366); also: nearly all actives have a fitted effect of over 50% in size
Method in brief: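 NIH/3T3-derived 3T3 Gli1-Luc cells (stable Gli1-responsive firefly luciferase reporter) were seeded, rested 4 hr at 37 C/5% CO2, then exposed to compounds in DMSO for 24 hr; viability was read by CellTiter-Fluor fluorescence in the same wells.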

[7] = qHTS assay to identify small molecule antagonists of the sonic hedgehog signaling (Shh) pathway - cell viability counter screen (AID 1259367); also: nearly all actives have a fitted effect of over 55% in size
Method in brief: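 Fluorescence read-out (CellTiter-Fluor, 1 hr at 37C) taken after 23 hr compound treatment of 3T3 Gli1-Luc cells stimulated with conditioned medium. Cells were seeded at 2,000 per well and pre-incubated 4 hr.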

[8] = qHTS assay to identify small molecule agonists of the sonic hedgehog signaling (Shh) pathway (AID 1259368; calls by dose curve; also: series mostly up to about 92 µM; nearly all actives have a fitted effect of over 15% in size)
Method in brief: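 Following a 24 hr incubation with DMSO-dissolved compounds at 37 C, 5% CO2, Gli1-Luc NIH/3T3-derived cells received luciferase reagent for 30 min at room temperature prior to luminescence measurement.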

[9] = qHTS assay to identify small molecule agonists of the androgen receptor (AR) signaling pathway in the presence of an antagonist - cell viability counter screen (AID 1259379);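 also: MDA-kb2 human breast cancer cells carrying an MMTV luciferase reporter; series mostly up to about 92 µM; nearly all actives have a fitted effect of over 25% in size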
Method in brief: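 Each compound was tested at 15 concentrations on MDA-kb2 cells in the presence of 3.0uM nilutamide. Viability was measured by CellTiter-Fluor fluorescence after a 16 hr incubation at 37C in a CO2-free atmosphere.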

[10] = target: Estrogen receptor (Homo sapiens) (UniProt P03372); assay: qHTS assay to identify small molecule agonists of the estrogen receptor alpha (ER-alpha) signaling pathway in the presence of an antagonist (AID 1259383; calls by dose curve; also: top concentration of the series differs between compounds; nearly all actives have a fitted effect of over 15% in size)
Method in brief: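 Luminescent ERE-luciferase reporter, VM7Luc4E2 cells (endogenous ER-alpha); 10.0nM ICI-182,780 final; 15-point compound titration; 22hr at 37C; ONE-Glo, 30min RT.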

[11] = qHTS assay to identify small molecule agonists or antagonists of the thyroid stimulating hormone receptor (TSHR) signaling pathway - wild type cell line counter screen (AID 1259384; calls by dose curve)
Method in brief: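 Wild-type Hek293 cells, 800/well, 18 h at 37C, then compound with Ro20-1724 for 30 min RT. cAMP by HTRF (cAMP-d2/anti-cAMP cryptate), 1 h RT, fluorescence read. 15 concentrations, triplicates.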

[12] = target: Thyrotropin receptor (Homo sapiens) (UniProt P16473); assay: qHTS assay to identify small molecule antagonists of the thyroid stimulating hormone receptor (TSHR) signaling pathway (AID 1259385; calls by dose curve; also: nearly all actives have a fitted effect of over 20% in size)
Chain of Thyrotropin receptor (Homo sapiens) (P16473 whole entry, looked up): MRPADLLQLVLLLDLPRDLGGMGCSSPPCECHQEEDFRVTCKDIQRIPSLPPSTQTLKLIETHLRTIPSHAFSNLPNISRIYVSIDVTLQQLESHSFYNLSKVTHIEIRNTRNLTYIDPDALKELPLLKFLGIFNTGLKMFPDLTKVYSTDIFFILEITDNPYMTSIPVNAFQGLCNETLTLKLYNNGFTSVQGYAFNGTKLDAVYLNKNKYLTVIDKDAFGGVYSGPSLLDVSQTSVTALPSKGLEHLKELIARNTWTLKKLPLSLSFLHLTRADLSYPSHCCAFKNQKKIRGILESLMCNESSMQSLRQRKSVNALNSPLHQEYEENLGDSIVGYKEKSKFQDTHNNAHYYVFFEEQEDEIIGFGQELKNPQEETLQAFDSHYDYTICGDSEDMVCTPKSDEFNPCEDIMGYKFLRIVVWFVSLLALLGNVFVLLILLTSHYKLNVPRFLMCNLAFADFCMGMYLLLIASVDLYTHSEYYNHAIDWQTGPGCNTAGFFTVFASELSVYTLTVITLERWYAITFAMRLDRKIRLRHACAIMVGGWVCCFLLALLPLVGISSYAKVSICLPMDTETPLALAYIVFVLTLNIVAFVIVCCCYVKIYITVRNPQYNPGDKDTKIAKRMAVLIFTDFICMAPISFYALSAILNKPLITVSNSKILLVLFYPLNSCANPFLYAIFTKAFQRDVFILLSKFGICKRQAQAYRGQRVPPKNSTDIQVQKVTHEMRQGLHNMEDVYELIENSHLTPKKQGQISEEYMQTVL
Method in brief: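 TSHR-HEK293 cells (800/well) plated 18 h, then compounds with Ro20-1724 and TSH at 1.5 ng/mL final, 30 min at room temperature. cAMP quantified by HTRF (cAMP-d2/anti-cAMP-cryptate, 1 h); 15 concentrations in triplicate.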

[13] = qHTS assay to identify small molecule antagonists of the sonic hedgehog signaling (Shh) pathway (AID 1259369; calls by dose curve; also: nearly all actives have a fitted effect of over 45% in size)
Method in brief: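 Read-out is luminescence from a firefly luciferase gene controlled by the Gli1 response element, in 3T3Gli1-Luc cells pre-incubated 4hr then exposed to compounds and conditioned medium for 24hr.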

[14] = target: Estrogen receptor beta (Homo sapiens) (UniProt Q92731); assay: qHTS assay to identify small molecule agonists of the estrogen receptor beta (ER-beta) signaling pathway (AID 1259377; active = well fitted activation curve with a large enough effect in the signal ratio in the repeat runs, not every such curve was filed as active; the % refers to the signal ratio)
Chain of Estrogen receptor beta (Homo sapiens) (Q92731 whole entry, looked up): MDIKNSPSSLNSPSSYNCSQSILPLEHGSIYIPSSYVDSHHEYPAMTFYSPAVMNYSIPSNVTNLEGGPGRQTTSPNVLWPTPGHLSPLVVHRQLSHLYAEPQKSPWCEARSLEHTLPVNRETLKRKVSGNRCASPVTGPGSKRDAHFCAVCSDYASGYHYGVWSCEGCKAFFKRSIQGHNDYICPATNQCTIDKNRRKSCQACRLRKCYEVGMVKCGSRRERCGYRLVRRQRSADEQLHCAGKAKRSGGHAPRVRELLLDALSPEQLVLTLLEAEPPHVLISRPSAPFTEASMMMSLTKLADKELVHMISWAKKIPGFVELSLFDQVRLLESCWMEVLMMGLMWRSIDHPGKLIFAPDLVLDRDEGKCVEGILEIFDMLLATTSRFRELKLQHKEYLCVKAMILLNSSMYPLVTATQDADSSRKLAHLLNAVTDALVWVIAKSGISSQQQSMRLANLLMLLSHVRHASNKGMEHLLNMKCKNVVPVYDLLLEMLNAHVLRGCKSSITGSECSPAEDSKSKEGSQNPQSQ
Method in brief: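 ER-beta-UAS-bla HEK293T (GripTite) cells carrying a UAS-driven beta-lactamase reporter, in medium with 2% charcoal-stripped FBS, were exposed to compounds for 16 hr at 37C; LiveBLAzer B/G FRET substrate was then added and fluorescence read after 2 hours at room temperature.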

[15] = target: Estrogen receptor beta (Homo sapiens) (UniProt Q92731); assay: qHTS assay to identify small molecule antagonists of the estrogen receptor beta (ER-beta) signaling pathway (AID 1259378; active = well fitted inhibition curve with a large enough effect in the signal ratio in the repeat runs, not every such curve was filed as active; the % refers to the signal ratio)
Method in brief: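 ER-beta-UAS-bla HEK293T cells in 2% charcoal-stripped FBS medium treated with compound plus 1nM final 17-beta-estradiol for 16 hr at 37C. Beta-lactamase reporter read by FRET substrate fluorescence after 2 hours at room temperature.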

[16] = qHTS assay to identify small molecule antagonists of the estrogen receptor beta (ER-beta) signaling pathway - cell viability counter screen (AID 1259382); also: series mostly up to about 92 µM; nearly all actives have a fitted effect of over 55% in size
Method in brief: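 CellTiter-Glo ATP luminescence measured after the LiveBLAzer read in the same wells; ER-beta-UAS-bla HEK293T cells, 16 hr compound treatment with 1nM 17-beta-estradiol agonist at 37C, 5% CO2.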

[17] = qHTS assay to identify small molecule agonists of the estrogen receptor beta (ER-beta) signaling pathway - cell viability counter screen (AID 1259380); also: nearly all actives have a fitted effect of over 30% in size
Method in brief: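 Compounds dissolved in DMSO were pin-transferred onto ER-beta-UAS-bla HEK293T cells that had settled 6 hr, and exposure ran 16 hr at 37C. Following the reporter read, CellTiter-Glo luminescence after 30 min at room temperature indicated cytotoxicity.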

Measured: Potency

CC(C)CP(=S)(S)CC(C)C
not listed: [13] | [14] | [15] | [16] | [17]
inactive: all other assays above

OC(Cn1cncn1)(c1ccc(F)cc1)c1ccccc1F (stereo not given)
not listed: [6] | [12] | [17]
inactive: all other assays above

NC(=S)C(N)=S
not listed: [6] | [8] | [11] | [12] | [13] | [14]
inactive: all other assays above

N#CCBr
not listed: [6] | [13] | [14]
inactive: all other assays above

O=C(O)c1cccc(Cl)c1
not listed: [6] | [17]
inactive: all other assays above

C[N+](=O)[O-]
not listed: [6] | [12] | [14] | [15] | [16]
inactive: all other assays above

ClC(Cl)C(Cl)Cl
not listed: [6] | [11] | [12]
inactive: all other assays above

O=C1OC(=O)C2C1C1(Cl)C(Cl)=C(Cl)C2(Cl)C1(Cl)Cl (stereo not given)
not listed: [6] | [12] | [13]
inactive: all other assays above

ClC(Br)Br
not listed: [8]
inactive: all other assays above

CCCCc1c(C)nc(NCC)[nH]c1=O
not listed: [8] | [10]
inactive: all other assays above

O=C(O)C(Br)CBr (stereo not given)
not listed: [13] | [14] | [16] | [17]
inactive: all other assays above

Oc1c(Cl)cccc1Cl
not listed: [6] | [14]
inactive: all other assays above
